Bioassay records as filed in PubChem.
Sm TGR block = S. mansoni TGR enzyme inhibition | 360,000 tested, 3% active | AID 485364 | Q962Y6 | purified TGR, DTNB reduction, TNB absorbance 405 nm | Potency, µM (titrated, usually from 114 µM), inactives show top-dose activity change, negative = inhibition, hits mostly inhibitors; also: % is scaled to controls: 0 for no effect and ±100 for the full control effect; nearly all actives have a fitted effect of over 60% in size
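TGR 20 nM + NADPH 100 uM (dispensed conc.), cpd preinc 15 min RT; start with NADPH (500 uM addition) then DTNB (15 mM addition). Kinetic TNB absorbance, 405 nm filter. Four-parameter Hill fit across titration.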
SARS PLpro yeast = blocks SARS-CoV papain-like protease in a yeast assay; S. cerevisiae expressing SARS-CoV PLpro, growth rescue; Potency, µM (top dose mostly 32.9 µM), for inactives: at the top dose activity, positive = growth rescue, most hits filed as activators; 330,000 tested, 0.19% active; calls by dose curve; also: 0% is about no effect; nearly all actives have a fitted effect of over 55% in size
AmpC detergent = inhibitors of E. coli AmpC beta-lactamase with detergent; P00811; AmpC hydrolysis of nitrocefin, absorbance 480 nm, 0.01% Triton; Potency, µM (top dose mostly 114 µM), for inactives: top-dose activity change, negative = inhibition, hits mostly inhibitors; 370,000 tested, 0.041% active; AID 485294;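 also: 0% = no-compound wells and -100% = no-enzyme wells; nearly all actives have a fitted effect of over 25% in size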
Target sequence (P00811 whole entry, looked up): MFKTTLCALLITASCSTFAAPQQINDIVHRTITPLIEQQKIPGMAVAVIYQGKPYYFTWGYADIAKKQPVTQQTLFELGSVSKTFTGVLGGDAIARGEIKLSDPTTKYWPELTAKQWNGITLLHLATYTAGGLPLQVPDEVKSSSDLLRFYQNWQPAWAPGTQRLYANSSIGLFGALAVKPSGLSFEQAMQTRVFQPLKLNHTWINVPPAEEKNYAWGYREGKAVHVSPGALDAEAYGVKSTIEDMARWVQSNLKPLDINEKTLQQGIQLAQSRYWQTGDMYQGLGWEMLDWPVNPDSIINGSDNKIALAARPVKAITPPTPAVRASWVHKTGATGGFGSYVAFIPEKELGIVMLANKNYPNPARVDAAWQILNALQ
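20 mM phosphate pH 7.0 + 0.01% (detergent screen) or 0.0001% Triton X-100; 5.3 nM AmpC reagent; cpd preinc 15 min RT; nitrocefin (800 uM stock) to start; A480 q20 s × 4 min; Activity was normalised to no-enzyme and no-compound control wells.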
RE007 growth inh = less growth of the S. pombe RE007 Vpr strain | S. pombe RE007 Vpr strain, BacTiter-Glo ATP luminescence, 24 h | Potency, µM (titrated, usually from 92.2 µM), for the others: top-dose activity change, negative = less growth, most hits filed as inhibitors | 360,000 tested, 0.21% active; active = well fitted falling curve with a large enough effect; inconclusive = small, poorly fitted or top-dose-only effect; inactive = no such curve, though single readings can be large or run the other way; also: % is scaled to controls: 0 for no effect and ±100 for the full control effect; nearly all actives have a fitted effect of over 50% in size
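Fission yeast strain RE007, carrying one chromosomally integrated HIV-1 vpr copy, was seeded at OD 0.01 in PMG+AL medium with 23 nL pinned compound. After 24 h at 30 °C and 99% humidity, viability was read by BacTiter-Glo luminescence.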
AmpC no deterg = inhibitors of E. coli AmpC beta-lactamase without detergent | P00811 | AmpC nitrocefin hydrolysis, absorbance 480 nm, 0.0001% Triton | Potency, µM (doses to about 57.1 µM), inactives show top-dose activity change, negative = inhibition, actives largely listed as inhibitors | 330,000 tested, 0.52% active;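 also: plate controls were no compound for no effect and no enzyme for full effect; nearly all actives have a fitted effect of over 20% in size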
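AmpC (5.3 nM in the dispensed reagent) in 20 mM phosphate pH 7.0 with 0.01% (detergent screen) or 0.0001% Triton X-100 was preincubated with compounds for 15 min at room temperature. Nitrocefin was then added from an 800 uM solution, and hydrolysis was followed at 480 nm.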
Tb PYK inh = T. brucei pyruvate kinase inhibition; Q57TT1; 410,000 tested, 0.12% active; Potency, µM (highest dose often 76.8 µM), inactives show at the top dose activity, negative = inhibition, usual class: inhibitors; TbPYK enzyme, Kinase-Glo Plus ATP luminescence, 45 min; AID 624173; also: % is scaled to controls: 0 for no effect and ±100 for the full control effect; nearly all actives have a fitted effect of over 50% in size
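Luminescence from Kinase-Glo Plus, added after a 45-minute room-temperature reaction, served as the end-point read-out. The enzyme and substrate were preincubated with compound before ADP (130 uM final) initiated turnover. Concentration-effect curves came from normalized qHTS data.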
Active calls of the source: *; ? = inconclusive; nt = not tested or not shown; [ ] = remark or other dose. Shown are actives, neighbours in structure and some others; about 3.3% of the full set was active somewhere. Unless noted, calls follow the shape of the dose curve; as a rule, active = well fitted curve in the direction sought with a large enough effect; inconclusive = small, poorly fitted or top-dose-only effect, or another doubt; inactive = no such curve, though single readings can be large; an effect the other way counts as inactive or inconclusive. Potency is read from the fitted curve at half-maximal effect.

SMILES	Sm TGR block	SARS PLpro yeast	AmpC detergent	RE007 growth inh	AmpC no deterg	Tb PYK inh
Cc1ccccc1-n1nc2c(c1NC(=O)CCCl)CSC2	18µM*	2%	-6%	-15%	-15%	-9%
C/C(=N\NC(=O)c1cc(C)nc2ccccc12)c1ccco1	-26%	1%	0%	-17%	-9%[2.29 µM]	3%
CC[n+]1c(C)n(C)c2cc(S(=O)(=O)N(C)C)ccc21	50µM*	1%	-4%	6%	-15%	1%
COc1ccc(N(CC2CO2)S(=O)(=O)c2ccccc2)cc1 (stereo not given)	40µM*	0%	-2%	3%	-13%	-2%
Cn1c(CNC(=O)CSc2n[nH]c(-c3ccccc3Cl)n2)nc2ccccc21	2%	nt	23%	nt	nt	-7%
O=C(/C=C/c1ccco1)NCCc1ccc(F)cc1	7.1µM*	-1%	-5%	0%	-25%	0%
CCCOc1ccc(C(=O)Nc2ccc3oc(-c4ccncc4)nc3c2)cc1	1%	nt	8%	nt	nt	-3%
Cc1ccc(NCCC(=O)c2cccc([N+](=O)[O-])c2)c(C)c1	0.5µM*	-32%	5%	5.6µM*	20µM*	-6%
COC(=O)C1=C(CS(=O)(=O)c2cc(Cl)ccc2OC)NC(=O)NC1c1ccccc1 (stereo not given)	-10%	nt	-2%	nt	nt	5%
Cc1cc(NCc2ccccn2)n2ncc(-c3ccc(Cl)cc3)c2n1	12%	-1%	13%	28µM*	15%	-2%
COc1ccc(CNC(=S)Nc2ccccc2Cl)cc1	40µM*	4%	-15%	2%	-30%	-1%
COc1cc(/C=N/N(C)c2ccccc2)cc(Cl)c1O	-35%	-27%	?	28µM*	-19%	4%
COc1ccc(S(=O)(=O)NCCSCc2ccco2)cc1C	nt	nt	nt	-14%	nt	-5%
COc1cc2c(cc1OC)C(c1ccccc1O)N(C1CC(=O)N(c3ccccc3)C1=O)CC2 (stereo not given)	10µM*	-27%	-12%	-28%	50%	1%
N#CC(C#N)=Cc1ccccc1OCc1ccccc1	3.2µM*	-3%	2%	nt	-9%	nt
CCc1ccc(S(=O)(=O)c2c(C(=O)c3ccccc3)cnc3ccc(CC)cc23)cc1	-2%	nt	12%	nt	nt	-4%
Cc1ccc(-c2noc(-c3cccnc3N(C)Cc3ccc(Cl)cc3)n2)cc1	-1%	nt	6%	nt	nt	-4%
O=C(Nc1nc(-c2ccc(Cl)cc2)cs1)C1CCCO1 (stereo not given)	-13%	0%	-12%	22µM*	2%	3%
COCCn1c(CNC(=O)c2cc([N+](=O)[O-])ccc2Cl)nc2cccnc21	-1%	nt	-1%	nt	nt	2%
O=C1/C(=C\Nc2ccc(Cl)cc2)CCN1c1ncccn1	16µM*	-5%	-2%	-7%	-49%	-24%
N[C@@H](C(=O)N[C@H]1C(=O)N2C(C(=O)O)=C(Cl)CC[C@H]12)c1ccccc1	nt	nt	nt	nt	nt	3%
O=c1c2sc3ccccc3c2n(Cc2cccc(C(F)(F)F)c2)c(=O)n1-c1ccccc1	1%	nt	-3%	nt	nt	-14%
COc1cccc(OC)c1C(=O)NC(C)C12CC3CC(CC(C3)C1)C2 (stereo not given)	0%	-40%	0%	10µM*	27%	-1%
COc1cccc(-n2c(-c3cccc(S(=O)(=O)N(C)C)c3)n[nH]c2=S)c1	6%	0%	-9%	6%	-31%	7.1µM*
Cc1ccc(O)c(NC(=O)c2noc(C(C)C)c2[N+](=O)[O-])c1	35µM*	1%	-2%	0%	-31%	7%
SMILES	Sm TGR block	SARS PLpro yeast	AmpC detergent	RE007 growth inh	AmpC no deterg	Tb PYK inh
O=C(O)Cc1ccccc1Oc1ccc(Cl)cc1Cl	nt	nt	nt	nt	nt	1%
CCn1nc(-c2ccccc2)c(-c2ccccc2)c(C(=O)Nc2ccccc2C#N)c1=O	1%	nt	21%	nt	nt	-2%
O=C(O)c1ccc(NC(=S)NC(=O)c2cccc(COc3ccccc3)c2)cc1	25µM*	-2%	2%	10%	-47%	-16%
CN1C(=O)C(O)(CC(=O)/C=C/c2ccco2)c2ccccc21 (stereo not given)	nt	0%	-1%	16%	-25%	-18%
CCCn1c(/C=C/c2ccco2)nc2ccccc21	20µM*	-23%	-6%	-4%	-18%	24%
CC(C)CC(=O)NC1CC(=O)N(c2ccc3c(c2)OCCO3)C1 (stereo not given)	-4%	nt	-2%	nt	nt	-3%
CC(C)Cn1c(C(C)C)nc([N+](=O)[O-])c1S(=O)(=O)c1ccc(F)cc1	1.8µM*	0%	3%	5%	14%	1%
CN1CCN(C=Nc2nc3ccccc3nc2N2CCCC2)CC1	32µM*	0%	-10%	-17%	-1%[2.29 µM]	-12%
CCc1ccccc1NC(=O)CN1CCCN(Cc2cc(C)ccc2C)S1(=O)=O	0%	nt	12%	nt	nt	-4%[15.4 µM]
CCNC(=O)/C=C/c1cccc(Br)c1	nt	nt	nt	nt	nt	3%
O=C(CCl)N1N=C(c2ccco2)CC1c1cccs1 (stereo not given)	3.2µM*	16%	-9%	-13%	-20%	-23%
Cc1c(Cl)cccc1NC(=O)Nc1ccn(C)n1	-12%	-1%	3%	-9%	-25%	-1%
O=C(N/N=C/c1ccc(-c2ccc(S(=O)(=O)Nc3ncccn3)cc2)o1)c1cc2ccccc2cc1O	43%	8%	-12%	-8%	20µM*	-3%
CCc1ccc(S(=O)(=O)ON2C(=O)c3ccccc3C2=O)cc1	1.4µM*	0%	35µM*	-9%	-5%[2.29 µM]	?
CCOC(=O)C(O)(c1ccc(N(CC)S(=O)(=O)c2ccccc2)cc1)C(F)(F)F (stereo not given)	14%	-9%	-4%	3%	-6%	-1%
Cc1ccc(CNC(=O)Nc2ccc(OC(F)(F)F)cc2)n1C	?	0%	-14%	-11%	1%	-9%
O=C(COc1ccccc1F)Nc1ccc2nc(SCC(=O)N3CCCC3)sc2c1	5%	nt	16%	nt	nt	-1%
CCN(CC)S(=O)(=O)c1ccc2c(c1)c(=O)c(C(=O)N(C)Cc1ccccc1)cn2C	0%	nt	-5%	nt	nt	-5%
Clc1cccc(C2CCN(Cc3nc(COc4ccccc4)no3)C2)c1 (stereo not given)	35µM*	0%	-3%	?	18%	0%
